Compound activity: PubChem BioAssay, The Scripps Research Institute Molecular Screening Center
PAFAH2 FP inh: inhibitors of human PAFAH2; actives 0.99% (n = 340,000); recombinant PAFAH2, FP-rhodamine activity probe, fluorescence polarization; AID 492956; inhibition, % at 3.39 µM;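 active = inhibition above the mean over all tested compounds plus 3 SD, cut at about 30% in these data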;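 note: inhibitors block probe labeling of enzyme so polarization drops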
ZTA DNA inh: counter-screen for EBNA-1 inhibitors: inhibitors of Epstein-Barr virus ZTA | inhibition, % at 11 µM | ZTA-DNA binding, fluorescence polarization | P03206 | actives 0.15% (n = 320,000); in the data active = inhibition above about 33%
Target sequence (P03206 whole entry, looked up): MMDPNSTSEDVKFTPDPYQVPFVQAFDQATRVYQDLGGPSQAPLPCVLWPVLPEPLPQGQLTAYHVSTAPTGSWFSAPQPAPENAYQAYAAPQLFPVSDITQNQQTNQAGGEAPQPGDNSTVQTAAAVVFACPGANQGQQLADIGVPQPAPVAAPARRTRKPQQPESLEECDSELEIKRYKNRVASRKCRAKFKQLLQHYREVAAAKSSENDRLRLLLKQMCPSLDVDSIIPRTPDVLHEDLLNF
PAFAH1B3 inh: inhibitors of human PAFAH1B3; Q15102; recombinant PAFAH1B3, FP-rhodamine probe, fluorescence polarization; inhibition, % at 3.39 µM; actives 0.28% (n = 340,000); AID 492972;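 active = inhibition above the screen-wide average of all tested compounds plus 3 SD, cut at about 25% in these data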
pPAFAH FP inh: pPAFAH (human) enzyme inhibition | Q13093 | recombinant pPAFAH, FP-rhodamine probe fluorescence polarization | inhibition, % at 3.39 µM | actives 1.5% (n = 330,000) | AID 463082;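 active = inhibition above the mean inhibition across the screen plus 3 SD, cut at about 25% in these data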;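 note: inhibitors block binding of the rhodamine activity-based probe so polarization drops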
EBNA-1 inh: blocks EBNA-1 binding to DNA; EBNA-1 DNA binding, fluorescence polarization; inhibition, % at 14.8 µM; actives 0.34% (n = 300,000); AID 1950; in the data active = inhibition above about 28%
PAFAH1B2 inh: inhibitors of human PAFAH1B2. recombinant PAFAH1B2, FP-rhodamine activity probe, fluorescence polarization. inhibition, % at 3.39 µM. actives 1.2% (n = 340,000);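 active = inhibition above the mean of all tested compounds plus 3 SD, cut at about 24% in these data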
Target sequence (P68402 whole entry, looked up): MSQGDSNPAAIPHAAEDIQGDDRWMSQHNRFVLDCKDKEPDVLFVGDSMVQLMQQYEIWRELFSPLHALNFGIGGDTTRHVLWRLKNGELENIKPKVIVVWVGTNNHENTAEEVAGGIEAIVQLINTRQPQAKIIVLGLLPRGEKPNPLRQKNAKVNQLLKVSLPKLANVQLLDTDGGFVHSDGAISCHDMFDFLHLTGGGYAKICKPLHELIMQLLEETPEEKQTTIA
EBNA-1 confirm: EBNA-1 (EBV) inhibition, confirmation | shares compounds with EBNA-1 inh | Recombinant EBNA-1 DBD, Cy5-DNA fluorescence polarization | inhibition, % at 14.8 µM | actives 35% (n = 830) | AID 2292;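 active = mean inhibition across replicates above a set limit taken from the earlier primary screen, cut at about 28% in these data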
ZTA DNA inh trip: ZTA (EBV) inhibition, triplicate counter-screen; shares compounds with EBNA-1 inh; Zta-ZRE DNA binding, Cy5 fluorescence polarization; inhibition, % at 11.1 µM; 830 tested, under 10 active; AID 2328;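 active = mean inhibition over triplicates above a set limit taken from the primary EBNA-1 screen, cut at about 37% in these data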;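 note: purified full length Zta protein with Cy5 labeled ZRE DNA probe; inhibitors lower polarization by freeing the labeled DNA probe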
pPAFAH FP conf: pPAFAH (human) inhibition, confirmed. shares compounds with pPAFAH FP inh. recombinant pPAFAH, FP-Rh probe fluorescence polarization. inhibition, % at 3.39 µM. actives 72% (n = 2,300);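 active = mean inhibition of the triplicate above the hit cutoff set for the earlier primary screen, cut at about 25% in these data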
A number is an active result; . = inactive; / = no result given. Compounds with a hit are over-represented: about 2.9% of the library has one in this group of screens.

SMILES	PAFAH2 FP inh	ZTA DNA inh	PAFAH1B3 inh	pPAFAH FP inh	EBNA-1 inh	PAFAH1B2 inh	others
O=P(O)(Oc1ccccc1)OC(c1ccccc1)C(F)(F)F (configuration not stated)	67.3	.	.	.	.	51.6
O=C(Cc1ccccc1)Oc1cccc(-n2cnnn2)c1	.	.	.	.	.	.
CC(=O)OC1CCC2(/C=N/O)C(=CCC3C4CCC(=O)C4(C)CCC32)C1 (configuration not stated)	.	.	.	.	.	.
O=c1c2ccccc2nc(/C=C/c2ccccn2)n1-c1ccccc1	.	151.1	.	.	118.1	.
N/C(=N/[N+](=O)[O-])N1CCN(C(=O)Oc2ccc([N+](=O)[O-])cc2)CC1	.	.	.	.	.	.
COC(=O)C1=C(c2cccc(OC)c2OC)C[C@@H]2CC[C@H]1N2C(=O)NC(C)C	.	.	.	.	.	.
COC(=O)C1=C(c2cccc(OC)c2OC)C[C@@H]2CC[C@H]1N2C(=O)NCC1CC1	.	.	.	.	.	.
Cc1cc(/C=C2\C(=O)NC(=O)N(Cc3ccccc3)C2=O)c(C)n1-c1ccc(Cl)c(C(=O)O)c1	43.3	.	.	28.1	.	.
COC(=O)CC1=C(C(=O)OC)C2(C(=O)Nc3c(C)cccc32)C(C#N)=C(N)O1 (configuration not stated)	.	.	.	.	.	.
CC(C)CN(CC(C)C)c1ccc(C=C2C(=O)NC(=S)NC2=O)cc1[N+](=O)[O-]	38.4	.	.	.	.	34.2
Oc1cccc(/C=N/NP(=S)(c2ccccc2)c2ccccc2)c1	.	.	.	.	.	.
c1ccc(-c2[nH]c[n+](CC3CO3)c2-c2ccccc2)cc1 (configuration not stated)	/	40.4	/	.	.	/
COC(=O)C1=C(c2ccc(C(C)=O)cc2)C[C@@H]2CC[C@H]1N2C(=O)NCc1ccc(F)cc1	.	.	.	.	/	34.2
CCC(C)/C=C(C)/C=C/C1=CC2=C(Cl)C(=O)C(C)(OC(C)=O)C(=O)C2=CO1 (configuration not stated)	.	.	.	32.2	.	.
O=C1NC(=O)C(=Cc2ccc(Sc3ccccc3)o2)C(=O)N1	33.1	.	.	.	.	29.3
CC(C)c1ccc(-n2c(O)c(C=NC(CCS(C)=O)C(=O)O)c(=O)[nH]c2=S)cc1 (configuration not stated)	.	.	.	.	.	.
O=P(NC(c1ccccc1)c1ccccc1)(Oc1ccccc1)Oc1ccccc1	.	.	.	.	.	.
CC1CCN(S(=O)(=O)c2ccc(NN=C(C#N)C#N)cc2)CC1	/	.	/	.	.	/
CN1CC[C@@]2(C)c3cc(O)ccc3N(C)C2O1 (some centres not stated)	.	.	.	.	.	.
COC(=O)C1=C(c2ccc(C(C)=O)cc2)C[C@@H]2CC[C@H]1N2C(=O)NCC1CC1	.	.	.	.	/	.
COC(=O)C1=C(c2cccc(OCc3ccccc3)c2)C[C@@H]2CC[C@H]1N2C(=O)NCc1ccc(OC)c(OC)c1	.	.	.	.	/	26.3
COc1ccc(-c2csc(NC(=O)COC(=O)Cc3ccccc3)n2)cc1OC	/	.	/	.	30.5	/	EBNA-1 confirm=34.0;ZTA DNA inh trip=.
O=c1[nH]c(O)c(/C=C2/C=CC(c3cc(Cl)ccc3Cl)=N2)c(=O)[nH]1	.	.	47.6	.	.	76.4
NP(=O)(OCCCc1ccccc1)Oc1ccccc1 (configuration not stated)	.	.	.	.	.	62.0
CN(C)C(=O)Oc1noc2cc(Cl)ccc12	41.4	.	.	43.1	34.0	.	EBNA-1 confirm=.;ZTA DNA inh trip=.;pPAFAH FP conf=52.4
SMILES	PAFAH2 FP inh	ZTA DNA inh	PAFAH1B3 inh	pPAFAH FP inh	EBNA-1 inh	PAFAH1B2 inh	others
N#CC(C#N)=NNc1ccc(S(N)(=O)=O)cc1	.	.	32.3	29.6	.	.
CCOc1ccccc1-n1c(O)c(C=NCc2ccc3c(c2)OCO3)c(=O)[nH]c1=O	.	.	.	.	.	.
O=c1[nH]c(=O)n(CCc2ccccc2)c(O)c1C=NCc1ccc2c(c1)OCO2	.	.	.	.	31.1	.	EBNA-1 confirm=45.8;ZTA DNA inh trip=.
c1cncc(C2CCCCN2)c1 (configuration not stated)	.	.	.	.	.	.
COc1ccc(-c2nn(CCC#N)cc2C(=O)Nc2ccc(C(C)=O)cc2)cc1[N+](=O)[O-]	.	.	.	.	.	.
O=C(c1cc2c(s1)CCCCCC2)N1CCC2(CC1)OCCO2	.	.	.	33.3	.	.
Nc1c(C(=O)NCC2CCCO2)c2nc3ccccc3nc2n1Cc1ccco1 (configuration not stated)	.	.	.	25.3	.	.
O=C(COc1ccccc1)N1CCN(CCN2C(=O)c3cccc4cccc(c34)C2=O)CC1	.	.	.	.	.	.
CC1Oc2cc3c(-c4c(O)cc(O)c5c(O)c6c(cc45)OC(C)C(C)C6=O)c(O)cc(O)c3c(O)c2C(=O)C1C (configuration not stated)	46.0	.	60.4	91.2	.	51.9
Cc1ccccc1-n1c(O)c(/C=N/Nc2nc3c(c(=O)n(C)c(=O)n3C)n2C)c(=O)[nH]c1=S	.	.	.	.	.	.
CCn1c(O)c(C(c2ccccn2)c2c(O)n(CC)c(=S)[nH]c2=O)c(=O)[nH]c1=S	.	.	.	.	.	.
CC(O)(CS(=O)(=O)c1ccccc1)C(=O)Nc1cccc(C(F)(F)F)c1 (configuration not stated)	.	.	.	.	.	.
Clc1cccc(CNCCc2c[nH]c3ccccc23)c1	.	.	.	.	.	.
Oc1c(Br)c(Br)c(Br)c(Br)c1Br	.	.	.	32.4	/	41.3
O=C1CC(=O)N(Cc2ccccc2)C(=S)N1	.	.	.	.	.	31.4
Cc1cc(/C=C2/C(=O)NC(=O)N(c3ccccc3)C2=O)c(C)n1-c1ccc(F)cc1	.	.	.	.	.	25.0
Cn1c(=O)c2c(nc(N/N=C/c3c(O)n(C4CCCCC4)c(=S)[nH]c3=O)n2C)n(C)c1=O	.	.	.	.	.	28.5
CC(C)=CCN1CC[C@@]2(C)c3cc(O)ccc3CC1C2C (some centres not stated)	.	/	.	.	/	.
